{"source": "PubChem BioAssay (Tox21)", "note": "Inconclusive results are not listed. Calls of active or inactive are those of the source. Calls come from the whole dose curve; as a rule, active = well fitted inhibition curve with a large enough effect in the repeat runs; inconclusive = weak or mixed curves; inactive = no such curve, though single readings can be large or run the other way. % is set by controls: 0 for no effect and ±100 for the full control effect; potency is the fitted concentration of half-maximal effect.", "data": [{"assay": "qHTS assay to identify small molecule antagonists of the thyroid receptor (TR) signaling pathway (AID 743065); note: nearly all actives have a fitted effect of over 55% in size", "conditions": "GH3.TRE-Luc, T3-stimulated luciferase inhibition, 23.5 h; series mostly up to 70.3 µM; activity, negative = inhibition: at the top concentration", "description": "U.S. Tox21 Program National Center for Advancing Translational Sciences [NCATS] NIH Chemical Genomics Center [NCGC] U.S. Environmental Protection Agency [EPA] National Institutes of Environmental Health Sciences [NIEHS] National Toxicology Program [NTP] U.S. Food and Drug Administration [FDA] Tox21 Assay Overview: Thyroid receptor (TR), a nuclear hormone receptor, plays an important role in development, proliferation, differentiation, metabolism, brain function, and cardiovascular system. […] To profile the Tox21 10K compound library in TR signaling, a cell-based GH3-TRE-Luc assay (GH3.TRE-Luc cell line, developed by the laboratory of Dr. Albertinka J. Murk, Wageningen University) was used to measure the inhibition of TR. GH3 (rat pituitary tumor) cells stably expressing a TR activity sensor consisting of two TR response elements and a luciferase reporter gene.\nTox21 Assay Protocol Summary: GH3.TRE-Luc cells were dispensed at 1500 cells/4 uL/well into 1536-well white solid bottom plates using a Multidrop Combi dispenser (Thermo Fisher Scientific Inc., Waltham, MA). After the assay plates were incubated at 37 C for 4 hours, 23 nL of library compound or DMSO controls was transferred to the assay plates by a pintool station (Kalypsys, San Diego, CA), followed by addition of 1 ul of T3 (1 nM, final concentration in the wells) to stimulate TR transactivation. The assay plates were incubated at 37 C for 23.5 h, and then 1 uL of CellTiter-Fluor reagent (Promega, Madision, WI) of measuring cytotoxicity was added to each well using a Bioraptr Flying Reagent Dispenser (FRD) workstation (Beckman Coulter, Indianapolis, IN, USA). The plates were incubated at 37 C and 5% CO2 for additional 30 min, and fluorescence intensity was measured by a ViewLux plate reader (PerkinElmer, Shelton, CT). For measuring luciferase reporter gene activity, 4 uL of ONE-Glo Luciferase Assay reagent (Promega) was added to each well using a Bioraptr FRD (Beckman Coulter), followed by 30 min incubation at room temperature. The luminescence intensity of plates was recorded by a ViewLux plate reader (PerkinElmer, Shelton, CT).", "values": [{"smiles": "CCCCC(=O)Cl", "activity, negative = inhibition": "40.1% [at 95 µM] (inactive)"}, {"smiles": "CC(CC(C#N)(c1ccccc1)c1ccccc1)N(C)C", "note": "(stereo not given)", "Potency": "30.5 µM (active)"}, {"smiles": "CCOC(=O)CP(=O)(OCC)OCC", "activity, negative = inhibition": "3.8% (inactive)"}, {"smiles": "CCCCc1c(C)nc(NCC)[nH]c1=O", "activity, negative = inhibition": "5.05% (inactive)"}, {"smiles": "COC(=O)c1ccccc1S(=O)(=O)NC(=O)Nc1nc(C)cc(C)n1", "activity, negative = inhibition": "-7.64% (inactive)"}, {"smiles": "COP(N)(=S)Oc1ccccc1C(=O)OC(C)C", "note": "(stereo not given)", "activity, negative = inhibition": "20.4% (inactive)"}, {"smiles": "CCN(CC)CCOC(=O)C(C)(c1ccccc1)c1ccccc1", "Potency": "26.6 µM (active)"}, {"smiles": "ClCCOCOCCCl", "activity, negative = inhibition": "-0.743% [at 95 µM] (inactive)"}, {"smiles": "NC(=O)O", "activity, negative = inhibition": "-0.301% (inactive)"}, {"smiles": "CCOP(=S)(OCC)SCSc1ccc(Cl)cc1", "Potency": "inactive"}, {"smiles": "COCC(=O)N(c1c(C)cccc1C)N1CCOC1=O", "activity, negative = inhibition": "-5.77% (inactive)"}, {"smiles": "N#Cc1c(Cl)cccc1Cl", "activity, negative = inhibition": "-0.139% (inactive)"}, {"smiles": "CN1C[C@@H](NS(=O)(=O)N(C)C)C[C@@H]2c3cccc4c3c(cn4C)C[C@H]21", "activity, negative = inhibition": "-19.9% (inactive)"}, {"smiles": "CCCSC(=O)Cl", "activity, negative = inhibition": "5.61% [at 95 µM] (inactive)"}, {"smiles": "COC(=O)c1ccccc1S(=O)(=O)NC(=O)N(C)c1nc(C)nc(OC)n1", "activity, negative = inhibition": "-1.87% [at 95 µM] (inactive)"}, {"smiles": "CC1CCCCC1NC(=O)Nc1ccccc1", "note": "(stereo not given)", "activity, negative = inhibition": "-5.46% (inactive)"}, {"smiles": "Nc1cnn(-c2ccccc2)c(=O)c1Cl", "activity, negative = inhibition": "2.53% (inactive)"}, {"smiles": "CNNC", "activity, negative = inhibition": "-1.37% [at 95 µM] (inactive)"}, {"smiles": "CS(=O)(=O)c1cc(C(F)(F)F)ccc1C(=O)c1cnoc1C1CC1", "activity, negative = inhibition": "-1.85% (inactive)"}, {"smiles": "CCCCP(CCCC)CCCC", "activity, negative = inhibition": "-13.3% (inactive)"}, {"smiles": "CNC(=O)Oc1c(C(C)(C)C)cc(C)cc1C(C)(C)C", "activity, negative = inhibition": "-9.41% (inactive)"}, {"smiles": "C[C@]12CC[C@H]3[C@@H](CC=C4C[C@@H](O)CC[C@@]43C)[C@@H]1CC[C@@H]2O", "activity, negative = inhibition": "-5.55% (inactive)"}, {"smiles": "CC1=NNC(=O)N(/N=C/c2cccnc2)C1", "activity, negative = inhibition": "4.15% (inactive)"}, {"smiles": "COc1cc(OC)nc(NC(=O)NS(=O)(=O)c2ncccc2C(=O)N(C)C)n1", "activity, negative = inhibition": "6.03% (inactive)"}, {"smiles": "c1cc[c]([Hg][c]2ccccc2)cc1", "Potency": "3.06 µM (active)"}, {"smiles": "CC(N)=S", "activity, negative = inhibition": "2.89% (inactive)"}, {"smiles": "CCNc1nc(NC(C)C)nc(OC)n1", "activity, negative = inhibition": "-0.0523% (inactive)"}, {"smiles": "O=NN1CCN(N=O)CC1", "activity, negative = inhibition": "1.12% (inactive)"}, {"smiles": "CC(C1CC1)C(O)(Cn1cncn1)c1ccc(Cl)cc1", "note": "(stereo not given)", "activity, negative = inhibition": "-6.55% (inactive)"}, {"smiles": "CC1CN1P(=O)(N1CC1C)N1CC1C", "note": "(stereo not given)", "activity, negative = inhibition": "4.04% (inactive)"}, {"smiles": "C[N+](=O)[O-]", "activity, negative = inhibition": "0.0835% (inactive)"}, {"smiles": "CCOC(=O)/C=C(C)/C=C/C[C@@H](C)CCCC(C)C", "activity, negative = inhibition": "7.88% (inactive)"}, {"smiles": "CC(C)COP(=O)(OCC(C)C)OCC(C)C", "activity, negative = inhibition": "-13.9% (inactive)"}, {"smiles": "CNC(=O)Oc1cccc(C(C)C)c1", "activity, negative = inhibition": "9.29% (inactive)"}, {"smiles": "CC(=O)C(Cl)Cl", "activity, negative = inhibition": "0% [at 95 µM] (inactive)"}, {"smiles": "CNC(=O)N(C)c1nc2ccccc2s1", "activity, negative = inhibition": "-10.8% (inactive)"}, {"smiles": "O=C(Cc1ccccc1)OCc1ccccc1", "activity, negative = inhibition": "-4.69% [at 95 µM] (inactive)"}, {"smiles": "O=C(N[C@H]1CN2CCC1CC2)c1cc2ccoc2cn1", "activity, negative = inhibition": "-9.64% (inactive)"}, {"smiles": "Cc1ncc(CNC(=O)N(CCCl)N=O)c(N)n1", "activity, negative = inhibition": "6.31% (inactive)"}, {"smiles": "OCCSCSCCO", "activity, negative = inhibition": "7.6% (inactive)"}]}]}
